Screening results (PubChem BioAssay)
An excerpt weighted towards active compounds, which were near 2.4% of everything screened.
GCN5L2 inh – GCN5L2 (KAT2A) acetyltransferase inhibition; Q92830; GCN5L2 HAT assay, ThioGlo1 CoA-SH fluorescence; Potency, µM (doses to about 58.9 µM), usual class: inhibitors; 390,000 compounds, 0.21% hits; AID 504327
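Enzyme at 20nM final was mixed with library compounds for 15 min at room temperature. Peptide H3(1-25) at 75uM, acetyl-CoA at 70uM and ThioGlo1 at 50uM were then added. Plates were read immediately and after 20 min (Ex340nm/Em540nm).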
POLB inh – blocks human DNA polymerase beta activity; P06746; Pol beta primer extension/strand displacement, fluorescence kinetic; Potency, µM (doses to about 114 µM), hits mostly inhibitors; 340,000 compounds, 1.3% hits; AID 485314
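Preincubation: enzyme (10 nM) with compound, 15 min, RT. Reaction: substrate added to 50 nM final. Reads: 0 and 10 min. Analysis: normalized, Hill fit.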
GLS inh – inhibitors of human glutaminase (GLS) | GLS enzymatic activity, qHTS titration | 410,000 compounds, 0.21% hits | Potency, µM (titrated, usually from 45.5 µM), actives largely listed as inhibitors
Target sequence (O94925 whole entry, looked up): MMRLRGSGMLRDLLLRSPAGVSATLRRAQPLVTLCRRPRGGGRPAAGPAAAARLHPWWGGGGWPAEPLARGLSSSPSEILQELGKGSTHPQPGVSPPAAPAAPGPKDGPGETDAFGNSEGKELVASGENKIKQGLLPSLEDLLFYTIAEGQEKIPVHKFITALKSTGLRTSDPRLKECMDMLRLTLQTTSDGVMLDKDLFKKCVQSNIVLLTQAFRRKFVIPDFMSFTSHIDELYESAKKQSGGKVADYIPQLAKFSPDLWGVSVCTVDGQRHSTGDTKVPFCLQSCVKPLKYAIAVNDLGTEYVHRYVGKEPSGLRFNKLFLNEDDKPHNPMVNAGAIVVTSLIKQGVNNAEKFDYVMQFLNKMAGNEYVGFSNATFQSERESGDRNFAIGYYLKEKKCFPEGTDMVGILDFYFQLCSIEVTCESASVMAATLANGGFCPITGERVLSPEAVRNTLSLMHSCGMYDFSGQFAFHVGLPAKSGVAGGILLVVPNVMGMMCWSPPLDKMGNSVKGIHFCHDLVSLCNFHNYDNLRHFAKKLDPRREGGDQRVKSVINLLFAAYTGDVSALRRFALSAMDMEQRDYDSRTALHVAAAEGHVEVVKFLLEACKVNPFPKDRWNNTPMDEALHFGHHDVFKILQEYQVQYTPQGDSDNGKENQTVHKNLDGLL
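hKGA in 45 mM KH2PO4 pH 8.2, 0.02% Tween-20 with pin-transferred compounds; 1 mM L-glutamine (stock) plus glutamate oxidase/HRP/Amplex Red coupling added. Fluorescence read initially and after 30 min at RT.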
Pol kappa inh-1 – blocks human DNA polymerase kappa activity. Q9UBT6. purified Pol kappa, fluorescent DNA synthesis assay, 10 min. Potency, µM (series often up to 107 µM), hits mostly inhibitors. 400,000 compounds, 0.53% hits
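Here, compound and 10 nM enzyme are combined for 15 min at room temperature; adding 50 nM substrate (final) starts DNA synthesis, tracked by fluorescence at 0 and 10 min against buffer-only wells.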
Pol iota inh – DNA polymerase iota (human) inhibition; Q9UNA4; Pol iota fluorescent replication assay, 10 min; Potency, µM (doses to about 115 µM), actives largely listed as inhibitors; 390,000 compounds, 1% hits; AID 588590
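Pol iota at 10 nM preincubated 15 min with compounds at room temperature; reaction started with fluorescent substrate, 50 nM final. Fluorescence read kinetically at 0 and 10 min; buffer-only wells as negative control.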
Pol eta inh-1 – inhibitors of human DNA polymerase eta; Q9Y253; recombinant Pol eta, fluorescent DNA replication assay; Potency, µM (series often up to 114 µM), hits mostly inhibitors; 390,000 compounds, 1.2% hits; AID 588591
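Fluorescent replication assay: 50 nM final substrate added after a 15 min room-temperature compound preincubation with 10 nM enzyme. Signal taken at 0 min and again at 10 min.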
Pol kappa inh-2 – confirmation of human DNA polymerase kappa inhibitors; Potency, µM, actives largely listed as inhibitors; 920 compounds, 76% hits; purified Pol-kappa, fluorescent strand-displacement substrate; shares compounds with Pol eta inh-1
Pol eta inh-2 – confirmation of human DNA polymerase eta inhibitors; Potency, µM, actives largely listed as inhibitors; Pol eta primer extension, TAMRA/BHQ fluorescence, 10 min; 2,600 compounds, 64% hits; AID 720502; shares compounds with Pol eta inh-1
Large screens that a line does not name were inactive (follow-up assays come after a bar, where shown). The call rests on the fitted dose curve; in most records, active means well fitted inhibition curve with a large enough effect; inconclusive means small, poorly fitted or top-dose-only effect, or another doubt; inactive means no such curve, though single readings can be large or run the other way.

O=C(CCN1C(=O)/C(=C\c2ccccc2F)SC1=S)Nc1ccc(C(=O)O)c(O)c1	none (no result: GLS inh, Pol kappa inh-1, Pol iota inh, Pol eta inh-1)
O=C(O)c1cccc(-c2ccc(/C=N/Nc3nn[nH]n3)o2)c1	POLB inh inconclusive, Pol kappa inh-1 inconclusive, Pol eta inh-1 inconclusive | Pol eta inh-2 67
Cc1ccccc1NC(=O)CSc1[nH]c(=O)cc(C)c1C#N	Pol kappa inh-1 inconclusive, Pol iota inh inconclusive, Pol eta inh-1 20µM | Pol eta inh-2 inconclusive
O=C(O)CN1C(=O)/C(=C\c2cccc(OCc3ccc(Cl)cc3Cl)c2)SC1=S	GCN5L2 inh inconclusive, Pol iota inh inconclusive, Pol eta inh-1 79µM | Pol kappa inh-2 47 | Pol eta inh-2 inconclusive
Cc1c(Cl)cnc(NC(=O)COC(=O)CNC(=O)c2ccccc2)c1Cl	Pol eta inh-1 50µM (no result: POLB inh) | Pol kappa inh-2 inconclusive | Pol eta inh-2 inconclusive
CC(=O)NC1C(c2nc3ccccc3s2)=C(c2ccccc2)C(=O)N1c1ccc(C)cc1 (stereo not given)	none
CCCCC1=CC2=CC(=O)C(C)(OC(=O)CC)C(=O)C2=CO1 (stereo not given)	GLS inh inconclusive, Pol kappa inh-1 inconclusive, Pol iota inh 50µM, Pol eta inh-1 50µM (no result: GCN5L2 inh, POLB inh) | Pol eta inh-2 inconclusive
COCCN(C(=O)COC(=O)c1cc2c(s1)CCCC2)c1c(N)n(Cc2ccccc2)c(=O)[nH]c1=O	Pol kappa inh-1 inconclusive, Pol iota inh 50µM, Pol eta inh-1 45µM (no result: POLB inh) | Pol eta inh-2 inconclusive
CCCCCCCCCCCCCCCCCCNC(=O)OC1CCN(C(=O)OC[C@H](COC(=O)N(Cc2cccc[n+]2CC)C(=O)c2ccccc2OC)OC)CC1	none (no result: GCN5L2 inh, POLB inh, Pol kappa inh-1, Pol iota inh, Pol eta inh-1)
O=C(O)C1CC=CCC1C(=O)N1CCc2ccccc21 (stereo not given)	POLB inh 20µM, Pol kappa inh-1 inconclusive, Pol eta inh-1 inconclusive | Pol eta inh-2 inconclusive
Cc1ccc(OCC(=O)N/N=C\c2ccc(-c3cccc(C(=O)O)c3)o2)c(C)c1	POLB inh 20µM, Pol kappa inh-1 50µM, Pol iota inh inconclusive, Pol eta inh-1 3.5µM | Pol eta inh-2 30
CCOC(=O)c1ccccc1NC(=O)N1CCC(CN2CCOCC2)CC1	none
Nc1nc(SCC(=O)Nc2ccc(C(F)(F)F)cc2)[nH]c(=O)c1NC(=O)c1ccc(F)c(F)c1	none
O=C(c1cc(-c2ccccc2)nc2ccccc12)N1CCOCC1	none
CN(C)c1c(Cl)cc(/C=C2\C=Cc3ccccc32)cc1Cl	none (no result: GCN5L2 inh, POLB inh, GLS inh, Pol eta inh-1)
O=C(Nc1sc2c(c1C(=O)O)CCCC2)C(=O)N1CCOCC1	none
CC(=O)n1cc(N(C(=O)CCl)c2ccc(Cl)cc2)c2ccccc21	Pol iota inh inconclusive, Pol eta inh-1 28µM | Pol eta inh-2 inconclusive
Cc1cc(C)c(S(=O)(=O)NCCc2cc3cc(C)c(C)cc3[nH]c2=O)c(C)c1	none
COc1cc([N+](=O)[O-])cc(/C=C2/SC(=S)N(Cc3ccccc3)C2=O)c1O	GCN5L2 inh inconclusive, POLB inh 18µM, Pol iota inh 14µM, Pol eta inh-1 inconclusive | Pol kappa inh-2 19 | Pol eta inh-2 43
COc1cc(/C=C2\C(=N)N3N=C(S(C)(=O)=O)SC3=NC2=O)ccc1OS(=O)(=O)c1ccc(C)cc1	POLB inh 100µM, Pol kappa inh-1 inconclusive, Pol iota inh 20µM, Pol eta inh-1 32µM | Pol eta inh-2 48
COc1ccc(NC(=O)c2nnn(Cc3nc(-c4cc(Br)ccc4OC)oc3C)c2C)cc1	none
O=C(Nc1sc2c(c1C(=O)O)CCC2)C(=O)N1CCOCC1	POLB inh inconclusive, Pol iota inh inconclusive, Pol eta inh-1 20µM | Pol eta inh-2 inconclusive
CCC(=O)N1CCc2cc(Br)cc(S(=O)(=O)CCC(=O)N(C)c3cccc(C)c3)c21	POLB inh 45µM, Pol eta inh-1 35µM | Pol eta inh-2 85
COc1ccc(NC(=O)C2CCN(C3=NS(=O)(=O)C(c4ccc(C)c(C)c4)=C3C)CC2)cc1OC	POLB inh inconclusive (no result: Pol eta inh-1)
S=c1[nH]nc(-c2cc(-c3ccccc3)n[nH]2)n1/N=C/c1cccc(Cl)c1	POLB inh 7.1µM, GLS inh inconclusive, Pol kappa inh-1 inconclusive, Pol iota inh 25µM, Pol eta inh-1 40µM | Pol eta inh-2 27
COc1cccc2cc(C(=O)CS(=O)(=O)c3ccc(Cl)cc3)c(=O)oc12	Pol iota inh 13µM, Pol eta inh-1 inconclusive | Pol eta inh-2 inconclusive
CC(c1ccc(Cl)cc1)n1c(-c2ccc3ccccc3n2)n[nH]c1=S (stereo not given)	GLS inh inconclusive
Cc1ccc(NC(=O)CCC(=O)c2ccc(Cl)s2)nc1	Pol kappa inh-1 inconclusive, Pol iota inh inconclusive, Pol eta inh-1 40µM (no result: POLB inh) | Pol kappa inh-2 inconclusive
N#C/C(=C/c1ccc(-c2ccc(C(=O)O)c(Cl)c2)o1)C(=O)NCC1CCCO1 (stereo not given)	POLB inh inconclusive, Pol kappa inh-1 inconclusive, Pol iota inh inconclusive, Pol eta inh-1 10µM | Pol eta inh-2 inconclusive
CCOC(=O)CN1C(=O)S/C(=C\c2ccc(-c3cccc(C(=O)O)c3C)o2)C1=O	Pol iota inh inconclusive, Pol eta inh-1 inconclusive (no result: GCN5L2 inh, POLB inh)
CC1=C(C(=O)OCc2ccc3c(c2)OCO3)C(c2ccc(O)c([N+](=O)[O-])c2)NC(=O)N1 (stereo not given)	Pol eta inh-1 inconclusive
CCC1(c2ccc(O)cc2)NC(=O)N(C)C1=O (stereo not given)	none (no result: POLB inh, GLS inh, Pol iota inh, Pol eta inh-1)
O=C(O)CN1C(=O)/C(=C\c2cc(Br)ccc2OCc2ccc([N+](=O)[O-])cc2)SC1=S	POLB inh 28µM, Pol kappa inh-1 71µM, Pol iota inh 40µM, Pol eta inh-1 28µM | Pol kappa inh-2 27 | Pol eta inh-2 inconclusive
CCCCC1=CC2=CC(=O)C(C)(OC(=O)C3CCCC3)C(=O)C2=CO1 (stereo not given)	Pol kappa inh-1 79µM, Pol iota inh 50µM, Pol eta inh-1 40µM | Pol eta inh-2 inconclusive
Cc1oc2ccc(O)c(CN3CCCC(C)C3)c2c1C(=O)Nc1ccccc1 (stereo not given)	none
CCOc1ccc(-c2cn3c(n2)sc2cc(C(=O)NCCCc4ccccc4)ccc23)cc1	none
CCc1ccc(C(=O)CC2(O)C(=O)N(CCc3ccccc3)c3ccc(Cl)cc32)cc1 (stereo not given)	none
